# Test results published in PubChem BioAssay (NCATS).
# Results filed as inconclusive are left out. Values without a mark were called inactive. Active and inactive are the calls of the source. Calls come from the whole dose curve; as a rule, active = well fitted cell-killing curve with a large enough effect; inconclusive = small, poorly fitted or top-dose-only effect, or effect the other way; inactive = flat fitted curve, though single readings scatter.
# Tested on: PA-1
# Assay: Primary qHTS to identify gynecologic anti-cancer compounds using libraries of approved drugs and bioactive compounds (AID 1345084); note: nearly all actives have a fitted effect of over 55% in size
# Conditions: Gynecologic cancer cell panel viability, ATPlite luminescence, 48 h; series mostly up to 57.5 µM; activity change, negative = cytotoxicity: at the top concentration
# Summary of the method: (§1)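 Five-concentration response, 48 h; readout is ATP-driven luciferase luminescence.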
# % is set by controls: 0 for no effect and ±100 for the full control effect; potency is the fitted concentration of half-maximal effect.
Compound,Potency,"activity change, negative = cytotoxicity"
O=C(Nc1ccccc1Cl)c1cnc2ccc(C3CCNCC3)cn12,0.891 µM (active),–
Cc1nc(C#Cc2ccnc(Cl)c2)c(C)n1-c1ccc(F)cc1,–,-24.9%
CC#CC(=O)Nc1ccc2ncnc(Nc3cccc(Br)c3)c2c1,7.94 µM (active),–
CC(=O)CC(=O)Nc1ccc(Cl)c(C(F)(F)F)c1,–,0.518%
O=C(Nc1nnc(-c2ccc3c(c2)OCCO3)o1)C1CCCCC1,–,-29.7%
CC(=O)OC1C(OC(=O)c2ccccc2)C2C(=C(C)CCC2(C)C)C23CCC(C)(C2)C(=O)CC13 (stereo not given),–,-27.4% [at 25.3 µM]
COc1ccc2cc3c(NC(=O)c4ccco4)nn(C)c3nc2c1,–,-20.9%
Cc1nc(Nc2cnn(C3CCNCC3)c2)nc2c1N(C)C(=O)c1cc3ccccc3cc1N2C,–,-18%
CCCn1ncc(CN2CCCC(C(=O)c3cccc(OC(C)C)c3)C2)c1C (stereo not given),–,-21.1%
COc1cc(F)c(C(C)C)cc1-c1ccc(C(F)(F)F)cc1CN1C(=O)OC(c2cc(C(F)(F)F)cc(C(F)(F)F)c2)C1C (stereo not given),–,3.19%
Nc1ncnc2c1nc(Cl)n2C1OC2COP(=O)(O)OC2C1O (stereo not given),8.91 µM (active),–
Fc1ccc(-c2nc(-c3c(F)cccc3F)[nH]c2-c2ccncc2)cc1,–,5.21%
Cc1[nH]c2ccc(F)cc2c1-c1nc2c3cccnc3c3ncccc3c2[nH]1,7.94 µM (active),–
CC(=O)O[C@@H]1CC[C@@]2(C)[C@H](CC[C@@H]3[C@@H]2C[C@H](OC(C)=O)[C@]2(C)[C@@H](C(C)=O)CC[C@@H]32)C1,–,5.44%
O=C(Nc1cccnc1)c1cc(-c2ccnc(F)c2)ccc1OCc1ccccc1,–,-13%
OC1(CN2CCC(COc3noc4cccc(O[C@@H]5CCOC5)c34)CC2)CCOCC1,–,-9.62%
C=C1CCC2C(C)(C)CCCC2(C)C1CC/C(C)=C\CO (stereo not given),–,-10.4%
N#CC(CCCN1CCN(/N=C/c2cccnc2)CC1)(c1ccccc1)c1ccccc1,–,3.62%
CCOc1nc(NC(=O)Cc2cc(OC)ccc2OC)cc(N)c1C#N,–,-7.55%
O=C(CNC(=O)c1cccc(C(F)(F)F)c1)N[C@@H]1CCN(Cc2ccc(Cl)cc2)C1,–,6.6%

Compound,Potency,"activity change, negative = cytotoxicity"
Cc1cnc(-c2ccccc2C(C)C)nc1NCc1ccc(-n2ccnn2)cc1,–,-7.08%
CN(C)Cc1ccc(-c2cnn3c(-c4cccc(NC(=O)c5cccc(C(F)(F)F)c5)c4)ccnc23)cc1,–,-16.4%
O=C(Nc1ccc(Cl)cc1)C1CCCN(C(=O)c2cccc(-c3ccco3)c2)C1 (stereo not given),–,-28.6%
COC(=O)CC1OC(C)C2=C(O)c3c(O)cccc3C(=O)C23OC13 (stereo not given),3.98 µM (active),–
CC(=O)O[C@@H]1C[C@@]2(C)C(CC[C@]3(C)C2CC=C2C4CC(C)(C)CC[C@]4(C(=O)O)CC[C@]23C)C(C)(C)[C@H]1O (stereo not given in full),–,1.08% [at 25.3 µM]
O=C(Nc1ccccc1)c1ccc(Nc2nnc(-c3ccc(O)cc3)c3ccccc23)cc1,–,1.13%
C=C1C(=O)O[C@@H]2C[C@H](C)C3=CC(=O)[C@H](O)[C@@]3(C)C[C@H]12,–,0.523%
N#Cc1ccc(-c2ccc(S(=O)(=O)Nc3cccc(N)n3)cc2)cc1,–,-16%
COc1cc(C#N)ccc1S(=O)(=O)Nc1ccc2c(c1)cc(C)c(=O)n2C,–,-14.4%
C/C(=C/C=C\C=C\Cc1cnco1)[C@@H](O)C(C)(C)C(N)=O,–,-7.8%
CC(C)(C)Oc1ccc(OCC2Cc3ccccc3CN2C(=O)c2cccc3ccccc23)cc1 (stereo not given),–,-17.2%
O=c1cc(N2CCOCC2)nc2c3ccccc3ccn12,–,-26.2%
CC1(C)CC[C@]2(C(=O)O)CC[C@]3(C)C(=CCC4[C@@]5(C)C[C@@H](O)[C@H](O)[C@@](C)(CO)C5CC[C@]43C)[C@@H]2[C@@H]1O (stereo not given in full),–,0.212% [at 25.3 µM]
Cc1ccnn1-c1ccc(C(=O)N2CCN(S(=O)(=O)c3ccc(Cl)c(C(F)(F)F)c3)CC2)cc1,–,2.93%
CCCCNc1ncc(-c2ccc(CN3CCOCC3)cn2)c(NC2CCC(O)CC2)n1 (stereo not given),–,-22% [at 25.3 µM]
CC(C)(N)c1ncc(-c2ccc(OC(F)(F)F)cc2)[nH]1,–,-9.39%
CC(C)(O)c1ccc2c(c1)ncn2-c1cccc(-c2ccccc2C#N)c1,–,3.6%
COc1ccc2c(c1)C(C(=O)N(Cc1ccc(N(C)C)cc1)c1ccc(C(C)C)cc1)CCC2 (stereo not given),–,-9%
C[C@@H]1CC[C@@]23CC[C@]4(C)[C@@](C=CC5[C@@]6(C)CC[C@H](O)C(C)(C)C6CC[C@]54C)(OC2=O)C3[C@H]1C (stereo not given in full),–,-2.53% [at 25.3 µM]
O=C(NNc1nc2cc(F)ccc2n2cccc12)c1cnccn1,3.55 µM (active),–

# Tested on: Tov-21-G
# Assay: as above
# Conditions: Gynecologic cancer cell panel viability, ATPlite luminescence, 48 h; series mostly up to 57.5 µM; activity change, negative = cytotoxicity: at the top concentration
# Summary of the method: as §1
Compound,Potency,"activity change, negative = cytotoxicity"
O=C(Nc1ccccc1Cl)c1cnc2ccc(C3CCNCC3)cn12,1.58 µM (active),–
Cc1nc(C#Cc2ccnc(Cl)c2)c(C)n1-c1ccc(F)cc1,–,2.33%
CC#CC(=O)Nc1ccc2ncnc(Nc3cccc(Br)c3)c2c1,14.1 µM (active),–
CC(=O)CC(=O)Nc1ccc(Cl)c(C(F)(F)F)c1,–,-12.2%
O=C(Nc1nnc(-c2ccc3c(c2)OCCO3)o1)C1CCCCC1,–,-18.7%
CC(=O)OC1C(OC(=O)c2ccccc2)C2C(=C(C)CCC2(C)C)C23CCC(C)(C2)C(=O)CC13 (stereo not given),–,-26.7% [at 25.3 µM]
COc1ccc2cc3c(NC(=O)c4ccco4)nn(C)c3nc2c1,–,-3.05%
Cc1nc(Nc2cnn(C3CCNCC3)c2)nc2c1N(C)C(=O)c1cc3ccccc3cc1N2C,–,-14%
CCCn1ncc(CN2CCCC(C(=O)c3cccc(OC(C)C)c3)C2)c1C (stereo not given),–,-9.29%
COc1cc(F)c(C(C)C)cc1-c1ccc(C(F)(F)F)cc1CN1C(=O)OC(c2cc(C(F)(F)F)cc(C(F)(F)F)c2)C1C (stereo not given),–,-1.29%
Nc1ncnc2c1nc(Cl)n2C1OC2COP(=O)(O)OC2C1O (stereo not given),8.91 µM (active),–
Fc1ccc(-c2nc(-c3c(F)cccc3F)[nH]c2-c2ccncc2)cc1,–,-25.5%
Cc1[nH]c2ccc(F)cc2c1-c1nc2c3cccnc3c3ncccc3c2[nH]1,–,-13.6%
CC(=O)O[C@@H]1CC[C@@]2(C)[C@H](CC[C@@H]3[C@@H]2C[C@H](OC(C)=O)[C@]2(C)[C@@H](C(C)=O)CC[C@@H]32)C1,–,-0.545%
O=C(Nc1cccnc1)c1cc(-c2ccnc(F)c2)ccc1OCc1ccccc1,–,4.58%
OC1(CN2CCC(COc3noc4cccc(O[C@@H]5CCOC5)c34)CC2)CCOCC1,–,-0.833%
C=C1CCC2C(C)(C)CCCC2(C)C1CC/C(C)=C\CO (stereo not given),–,14.6%
N#CC(CCCN1CCN(/N=C/c2cccnc2)CC1)(c1ccccc1)c1ccccc1,–,2.5%
CCOc1nc(NC(=O)Cc2cc(OC)ccc2OC)cc(N)c1C#N,–,5.54%
O=C(CNC(=O)c1cccc(C(F)(F)F)c1)N[C@@H]1CCN(Cc2ccc(Cl)cc2)C1,–,-21.8%

Compound,Potency,"activity change, negative = cytotoxicity"
Cc1cnc(-c2ccccc2C(C)C)nc1NCc1ccc(-n2ccnn2)cc1,–,-0.207%
CN(C)Cc1ccc(-c2cnn3c(-c4cccc(NC(=O)c5cccc(C(F)(F)F)c5)c4)ccnc23)cc1,–,17.5%
O=C(Nc1ccc(Cl)cc1)C1CCCN(C(=O)c2cccc(-c3ccco3)c2)C1 (stereo not given),–,-2.68%
COC(=O)CC1OC(C)C2=C(O)c3c(O)cccc3C(=O)C23OC13 (stereo not given),6.31 µM (active),–
CC(=O)O[C@@H]1C[C@@]2(C)C(CC[C@]3(C)C2CC=C2C4CC(C)(C)CC[C@]4(C(=O)O)CC[C@]23C)C(C)(C)[C@H]1O (stereo not given in full),–,6.5% [at 25.3 µM]
O=C(Nc1ccccc1)c1ccc(Nc2nnc(-c3ccc(O)cc3)c3ccccc23)cc1,–,-0.589%
C=C1C(=O)O[C@@H]2C[C@H](C)C3=CC(=O)[C@H](O)[C@@]3(C)C[C@H]12,–,-11.6%
N#Cc1ccc(-c2ccc(S(=O)(=O)Nc3cccc(N)n3)cc2)cc1,–,2.47%
COc1cc(C#N)ccc1S(=O)(=O)Nc1ccc2c(c1)cc(C)c(=O)n2C,–,-0.0813%
C/C(=C/C=C\C=C\Cc1cnco1)[C@@H](O)C(C)(C)C(N)=O,–,8.84%
CC(C)(C)Oc1ccc(OCC2Cc3ccccc3CN2C(=O)c2cccc3ccccc23)cc1 (stereo not given),–,20.2%
O=c1cc(N2CCOCC2)nc2c3ccccc3ccn12,–,-23%
CC1(C)CC[C@]2(C(=O)O)CC[C@]3(C)C(=CCC4[C@@]5(C)C[C@@H](O)[C@H](O)[C@@](C)(CO)C5CC[C@]43C)[C@@H]2[C@@H]1O (stereo not given in full),–,1.24% [at 25.3 µM]
Cc1ccnn1-c1ccc(C(=O)N2CCN(S(=O)(=O)c3ccc(Cl)c(C(F)(F)F)c3)CC2)cc1,–,-2.16%
CCCCNc1ncc(-c2ccc(CN3CCOCC3)cn2)c(NC2CCC(O)CC2)n1 (stereo not given),–,-6.43% [at 25.3 µM]
CC(C)(N)c1ncc(-c2ccc(OC(F)(F)F)cc2)[nH]1,–,-4.09%
CC(C)(O)c1ccc2c(c1)ncn2-c1cccc(-c2ccccc2C#N)c1,–,20.6%
COc1ccc2c(c1)C(C(=O)N(Cc1ccc(N(C)C)cc1)c1ccc(C(C)C)cc1)CCC2 (stereo not given),–,11.7%
C[C@@H]1CC[C@@]23CC[C@]4(C)[C@@](C=CC5[C@@]6(C)CC[C@H](O)C(C)(C)C6CC[C@]54C)(OC2=O)C3[C@H]1C (stereo not given in full),–,2.45% [at 25.3 µM]
O=C(NNc1nc2cc(F)ccc2n2cccc12)c1cnccn1,8.91 µM (active),–
